This passage reports growth results from PubChem BioAssay (NCI).

Some test systems named below: EKVX NSCLC; SN12C renal; UO-31 renal; TK-10 renal; ACHN renal; CAKI-1 renal; A498 renal; CCRF-CEM leukemia; MOLT-4 leukemia; SR leukemia.
Common to all, as to test: NCI-60 one-dose screen, 48 h (100 = growth as untreated, 0 = no growth, -100 = all killed)
What all share (conditions): 10 µM unless noted

About 83,000 compounds went through this panel and 20% of them were active in at least one assay; those are over-represented in the sample as a whole.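 48-hour exposure, single concentration, 96-well plates; percent growth endpoint where 0 means no net growth. Active: below 10.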 Values without a mark were called inactive. Activity calls are given as the source filed them.

With `O=C1NCC(Nc2ccc(Br)cc2Cl)C(=O)N1` (stereo not given), the growth with EKVX NSCLC was 90.7%; with SN12C renal, 102%; in the assay with UO-31 renal, 67.7%; in the assay on TK-10 renal, 110%; in the assay with ACHN renal it was 96.2%; in the assay on CAKI-1 renal, 91.8%. The growth in the assay on A498 renal is 117%; in the assay on CCRF-CEM leukemia it was 116%; with MOLT-4 leukemia, 109%; in the assay with SR leukemia it was 101%.

`CC12CCCCC1C(C(N)=O)C(=O)O2` (stereo not given): the growth in the assay on EKVX NSCLC was 123%; in the assay with SN12C renal, 97.9%; in the assay on UO-31 renal, 93.9%; in the assay on TK-10 renal, 100%; with ACHN renal it was 112%; in the assay with CAKI-1 renal it was 104%. For the same compound, the growth in the assay on A498 renal is 124%; in the assay on CCRF-CEM leukemia it was 102%; in the assay on MOLT-4 leukemia, 98.1%; with SR leukemia, 94.6%.

With `O=C(Oc1ccc[nH]c1=O)c1cccc(Cl)c1`, the growth with EKVX NSCLC was 104%; in the assay with SN12C renal, 108%; in the assay on UO-31 renal, 96.2%; in the assay with TK-10 renal it was 107%; with ACHN renal it was 96%; in the assay with CAKI-1 renal it was 101%. Also, the growth was 127% in the assay with A498 renal, 123% with CCRF-CEM leukemia, 115% with MOLT-4 leukemia and 99.2% with SR leukemia.

Take `COc1cc(C2CC(c3ccc(C)cc3)=NN2C(C)=O)ccc1Oc1ccnc2cc(Cl)ccc12` (stereo not given): the growth in the assay on EKVX NSCLC was 63.3%; in the assay with SN12C renal it was 77.5%; in the assay on UO-31 renal, 61.6%; with TK-10 renal, 11.1%; in the assay on ACHN renal, 32.2%; in the assay with CAKI-1 renal it was 58.1%. The growth was 64.3% in the assay on A498 renal, 74.5% in the assay on CCRF-CEM leukemia, 86.8% in the assay with MOLT-4 leukemia and 35.1% with SR leukemia.

On to `O=c1[nH]c(Cl)nc2c1cnn2-c1ccccc1`, for which the growth in the assay on EKVX NSCLC is 93.7%; in the assay on SN12C renal it was 97.4%; in the assay with UO-31 renal, 73.2%; in the assay on TK-10 renal, 102%; with ACHN renal it was 101%; with CAKI-1 renal, 61.6%. The growth was 84.1% with A498 renal, 40.9% with CCRF-CEM leukemia, 47.6% in the assay with MOLT-4 leukemia and 32.1% with SR leukemia.

For `Cc1cc(C(C)(C)C)cc(C)c1CC1=NCCN1`, the growth with EKVX NSCLC was 89%; with SN12C renal, 111%; in the assay with UO-31 renal, 93%; in the assay with TK-10 renal it was 113%; in the assay on ACHN renal, 92.8%; in the assay with CAKI-1 renal, 85.4%. Further, the growth in the assay on A498 renal was 117%; in the assay with CCRF-CEM leukemia, 103%; in the assay on MOLT-4 leukemia it was 93.5%; in the assay with SR leukemia, 94.3%.

`CCCCCCCC1(C)NC(=O)NC1=O` (stereo not given): the growth in the assay on EKVX NSCLC is 105%; in the assay on SN12C renal, 109%; in the assay on UO-31 renal it was 93.8%; with TK-10 renal, 132%; in the assay on ACHN renal it was 101%; with CAKI-1 renal, 105%. Further, the growth in the assay with A498 renal was 103%; in the assay with CCRF-CEM leukemia it was 94.2%; with MOLT-4 leukemia it was 106%; with SR leukemia, 96.9%.

For `O=C(Nc1ccncc1)C(=O)c1cn(S(=O)(=O)c2cccc(F)c2)c2ccccc12`, the growth in the assay on EKVX NSCLC was 35.4%; with SN12C renal it was 49.1%; with UO-31 renal, 56.7%; with TK-10 renal, 84.1%; in the assay with ACHN renal it was 55.9%; in the assay on CAKI-1 renal, 33.5%. The growth is 60.2% in the assay with A498 renal, 38.7% in the assay with CCRF-CEM leukemia, 35% in the assay on MOLT-4 leukemia and 16.5% with SR leukemia.

As for `NNC(=O)C1CC2c3ccccc3C1c1ccccc12` (stereo not given), the growth was 115% in the assay with EKVX NSCLC; 97.8% with SN12C renal; 93.8% with UO-31 renal; 97.5% in the assay with TK-10 renal; 117% with ACHN renal; 103% in the assay on CAKI-1 renal. Moreover, the growth is 129% in the assay on A498 renal, 82.8% in the assay on CCRF-CEM leukemia, 105% in the assay on MOLT-4 leukemia and 89% with SR leukemia.

For `CCCc1cccc(CCC)c1O`, the growth was 98.9% with EKVX NSCLC; 107% in the assay on SN12C renal; 98% with UO-31 renal; 116% in the assay with TK-10 renal; 115% with ACHN renal; 93.8% in the assay on CAKI-1 renal. The growth with A498 renal is 95.5%; with CCRF-CEM leukemia, 111%; in the assay on MOLT-4 leukemia, 105%; with SR leukemia, 116%.

Turning to `C=C(C[C@@](O)(C(=O)Oc1ccccc1)C(=O)C1CCCCC1)c1ccccc1`, the growth was 94.4% with EKVX NSCLC; 98% with SN12C renal; 83.8% in the assay with UO-31 renal; 97.7% with TK-10 renal; 112% with ACHN renal; 87.3% in the assay on CAKI-1 renal. Further, the growth with A498 renal is 106%; in the assay on CCRF-CEM leukemia, 95.4%; in the assay on MOLT-4 leukemia, 101%; in the assay on SR leukemia it was 103%.

Consider `CCCCCCCCCCCCCCCCCC1=NC(C)(C)CN1CCO`, for which the growth is 15.3% in the assay on EKVX NSCLC; -29.6% (active) in the assay with SN12C renal; -62.9% (active) with UO-31 renal; -33.8% (active) in the assay on TK-10 renal; -49.2% (active) in the assay with ACHN renal; -41% (active) in the assay on CAKI-1 renal. The growth with A498 renal was 117%; in the assay with CCRF-CEM leukemia, -42.9% (active); in the assay on MOLT-4 leukemia, -55.7% (active); with SR leukemia it was -42.7% (active).

On to `Oc1ccccc1C=Nc1ccccc1N=Cc1ccccc1O.[Cu+2]`, for which the growth was 67.1% with EKVX NSCLC; 60.3% in the assay on SN12C renal; 24% with UO-31 renal; 84.1% in the assay with TK-10 renal; 57.3% with ACHN renal; 68.6% with CAKI-1 renal. The growth was 92.8% in the assay on A498 renal, 27.9% in the assay on CCRF-CEM leukemia, 3.28% (active) in the assay with MOLT-4 leukemia and 66.3% with SR leukemia.

In the case of `Cc1c(C(N)=O)sc2ncn(Cc3ccccc3)c(=O)c12`, the growth is 122% with EKVX NSCLC; 97.8% with SN12C renal; 61.7% with UO-31 renal; 87.8% in the assay on TK-10 renal; 99.6% with ACHN renal; -1.53% (active) in the assay with CAKI-1 renal. Besides, the growth is 121% with A498 renal, 138% in the assay with CCRF-CEM leukemia, 114% with MOLT-4 leukemia and 92.8% with SR leukemia.
